Inconclusive results are not listed. The source made the active and inactive calls. The call rests on the fitted dose curve; in most records, active means well fitted curve in the direction sought with a large enough effect; inconclusive means small, poorly fitted or top-dose-only effect, or another doubt; inactive means no such curve, though single readings can be large; an effect the other way counts as inactive or inconclusive.
Assays:
[1] = biological target: Rap guanine nucleotide exchange factor 3 (Homo sapiens) (UniProt O95398); experiment: Confirmatory qHTS for agonist of cAMP-regulated guanine nucleotide exchange factor 3 (EPAC1) (AID 1645881);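 further: EPAC1 catalysed release of BODIPY-GDP from Rap1B seen as fluorescence loss; 100% = effect of cAMP agonist control; nearly all actives have a fitted effect of over 75% in size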
[2] = biological target: Rap guanine nucleotide exchange factor 4 (Homo sapiens) (UniProt Q8WZA2); experiment: Confirmatory qHTS for agonist of cAMP-regulated guanine nucleotide exchange factor 4 (EPAC2) (AID 1645884);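 further: nucleotide exchange releases bodipy-GDP from Rap1 and this lowers its fluorescence; on the % scale 0 is the no-effect control and ±100 the full control effect; nearly all actives have a fitted effect of over 65% in size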
[3] = biological target: Rap guanine nucleotide exchange factor 3 (Homo sapiens) (UniProt O95398); experiment: Counterscreen qHTS for antagonist of cAMP-regulated guanine nucleotide exchange factor 3 (EPAC1) (AID 1645888);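 further: fluorescence loss as bound BODIPY-GDP is released from Rap1B; % of control where 0% means no effect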
Summary of the method: (§1)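 Measured: fluorescence of BODIPY-GDP bound to Rap1B, which falls as exchange proceeds. Conditions include 50 uM competing GDP, 5 and 30 min reads, and a later cAMP challenge for antagonist detection.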

[4] = biological target: Rap guanine nucleotide exchange factor 3 (Homo sapiens) (UniProt O95398); experiment: Counterscreen qHTS for agonist of cAMP-regulated guanine nucleotide exchange factor 3 (EPAC1) (AID 1645889); further: % of control where 0% means no effect; nearly all actives have a fitted effect of over 40% in size
Summary of the method: as §1

Rap guanine nucleotide exchange factor 4 (Homo sapiens), sequence (Q8WZA2 whole entry, looked up): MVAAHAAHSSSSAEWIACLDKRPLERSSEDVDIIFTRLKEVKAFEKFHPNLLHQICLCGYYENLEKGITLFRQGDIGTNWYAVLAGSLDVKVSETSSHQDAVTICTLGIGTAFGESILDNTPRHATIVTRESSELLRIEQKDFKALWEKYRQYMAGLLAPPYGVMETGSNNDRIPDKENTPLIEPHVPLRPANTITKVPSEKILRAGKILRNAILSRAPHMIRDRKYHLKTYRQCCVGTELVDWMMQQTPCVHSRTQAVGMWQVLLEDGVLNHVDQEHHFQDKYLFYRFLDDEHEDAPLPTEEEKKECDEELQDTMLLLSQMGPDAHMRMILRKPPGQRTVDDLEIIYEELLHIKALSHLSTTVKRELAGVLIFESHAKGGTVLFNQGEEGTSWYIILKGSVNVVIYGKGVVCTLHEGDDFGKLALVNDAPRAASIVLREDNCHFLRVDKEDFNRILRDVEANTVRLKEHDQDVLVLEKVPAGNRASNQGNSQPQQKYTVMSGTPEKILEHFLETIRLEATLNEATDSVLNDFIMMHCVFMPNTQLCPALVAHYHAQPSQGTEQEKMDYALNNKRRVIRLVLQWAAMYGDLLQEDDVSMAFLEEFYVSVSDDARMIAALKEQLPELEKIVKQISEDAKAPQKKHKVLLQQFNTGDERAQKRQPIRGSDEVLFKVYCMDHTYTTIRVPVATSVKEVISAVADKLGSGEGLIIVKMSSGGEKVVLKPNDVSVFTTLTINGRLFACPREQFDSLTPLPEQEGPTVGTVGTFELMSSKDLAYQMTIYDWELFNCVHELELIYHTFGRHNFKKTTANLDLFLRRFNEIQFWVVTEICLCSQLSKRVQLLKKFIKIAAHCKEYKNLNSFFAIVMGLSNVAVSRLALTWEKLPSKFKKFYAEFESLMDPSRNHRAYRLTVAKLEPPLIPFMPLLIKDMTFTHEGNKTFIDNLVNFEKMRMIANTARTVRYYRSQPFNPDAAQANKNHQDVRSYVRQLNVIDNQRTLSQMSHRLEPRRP
Rap guanine nucleotide exchange factor 3 (Homo sapiens), sequence (O95398 whole entry, looked up): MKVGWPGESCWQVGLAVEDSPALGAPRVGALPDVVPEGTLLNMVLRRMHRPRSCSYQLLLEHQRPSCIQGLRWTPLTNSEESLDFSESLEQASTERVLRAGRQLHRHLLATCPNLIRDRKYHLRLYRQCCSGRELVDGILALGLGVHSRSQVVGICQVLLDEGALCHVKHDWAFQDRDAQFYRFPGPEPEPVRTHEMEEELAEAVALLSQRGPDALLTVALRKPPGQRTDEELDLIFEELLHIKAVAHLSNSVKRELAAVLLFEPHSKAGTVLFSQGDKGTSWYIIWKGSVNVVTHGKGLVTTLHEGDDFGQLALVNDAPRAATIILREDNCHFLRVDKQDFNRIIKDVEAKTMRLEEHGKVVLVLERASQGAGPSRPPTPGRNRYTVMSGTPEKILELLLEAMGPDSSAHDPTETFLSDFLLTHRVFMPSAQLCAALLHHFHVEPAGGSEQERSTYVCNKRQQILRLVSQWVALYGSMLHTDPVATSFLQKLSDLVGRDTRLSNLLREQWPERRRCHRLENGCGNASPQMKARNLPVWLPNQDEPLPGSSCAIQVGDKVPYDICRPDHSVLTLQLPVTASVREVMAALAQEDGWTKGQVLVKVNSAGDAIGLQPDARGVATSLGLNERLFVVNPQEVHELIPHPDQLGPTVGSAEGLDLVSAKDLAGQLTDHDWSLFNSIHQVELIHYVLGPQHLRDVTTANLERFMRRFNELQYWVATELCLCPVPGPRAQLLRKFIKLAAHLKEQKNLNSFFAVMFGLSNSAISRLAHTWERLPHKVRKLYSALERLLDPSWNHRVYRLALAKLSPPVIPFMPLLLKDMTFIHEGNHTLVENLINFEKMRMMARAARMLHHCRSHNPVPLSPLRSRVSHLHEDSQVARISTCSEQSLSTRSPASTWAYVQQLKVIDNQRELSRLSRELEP

O=c1oc2ccccc2n1Cc1ccccc1Cl
inactive: Potency [1] | Potency [2] | Potency [3] | Potency [4]

Cc1ccc(C)c(Cn2nc(-c3ccccc3)ccc2=O)c1
inactive: Potency [1] | activation [2] -4.57% [at 17.1 µM, percent relative to cAMP agonist control] | activity change, negative = inhibition [3] 14.9% [at 30.8 µM] | activation [4] 3.62% [at 30.8 µM]

Cc1cc(C(C)(C)C)cc(C)c1COC(=O)c1cccnc1
inactive: Potency [1] | Potency [2] | Potency [3] | Potency [4]

O=C(O)C1Nc2c(Cl)cc(Cl)c(Cl)c2C2C=CCC12 (stereo not drawn)
inactive: Potency [1] | Potency [2] | Potency [3] | Potency [4]

N=C1S/C(=C\c2ccco2)C(=O)N1c1ccc2c(c1)OCO2
inactive: Potency [1] | Potency [2] | Potency [3] | Potency [4]

COc1ccc(NC(=O)c2cccnc2NCCc2ccccc2)cc1
inactive: Potency [1] | Potency [2] | Potency [3] | Potency [4]

CCc1c(C2(O)CCCCC2)[nH]c2c(C(=O)OC)cc(Cl)cc12
inactive: Potency [1] | Potency [2] | Potency [3] | Potency [4]

COc1ccccc1N1C(=O)C2C(C(=O)c3ccccc3)=NN(c3ccc(Br)cc3)C2C1=O (stereo not drawn)
inactive: Potency [1] | Potency [2] | Potency [3] | Potency [4]

Cc1cc(Br)c2c(c1)[C@](O)(c1cn(C)c3ccccc13)C(=O)N2C
inactive: Potency [1] | activation [2] 1.9% [at 17.1 µM, percent relative to cAMP agonist control] | activity change, negative = inhibition [3] -15.6% [at 30.8 µM] | activation [4] 24.7% [at 30.8 µM]

O=C(O)CSc1nnc(COc2cccc3ccccc23)n1Cc1ccccc1
inactive: Potency [1] | Potency [2] | Potency [3] | Potency [4]

COc1cccc(C(=O)Oc2ccc(/C=N/Nc3ccc(C(=O)O)cc3)cc2OC)c1
inactive: Potency [1] | Potency [2] | Potency [3] | Potency [4]

Cc1ccc(O)c(CNc2ccc(S(=O)(=O)Nc3nccs3)cc2)c1
inactive: Potency [1] | activation [2] -10.4% [at 17.1 µM, percent relative to cAMP agonist control] | activity change, negative = inhibition [3] 1.37% [at 30.8 µM] | activation [4] 19.2% [at 30.8 µM]

CC1(c2ccccc2)CC(C)(C)N2C(=O)C(=O)c3cccc1c32 (stereo not drawn)
inactive: Potency [1] | activation [2] -2.11% [at 17.1 µM, percent relative to cAMP agonist control] | activity change, negative = inhibition [3] -4.27% [at 30.8 µM] | activation [4] 21.7% [at 30.8 µM]

C=CC[C@@H](Cc1ccc(F)cc1)C(=O)OC[C@@H]1CCCN1C(=O)[C@@H](CC=C)CC(=O)N(CCO)Cc1ccccc1
inactive: Potency [1] | Potency [2] | Potency [3] | Potency [4]

Cc1ccccc1-c1ccc(CN2C(C(C)C)C(=O)N(Cc3cn(CCC4OCCO4)nn3)CCS2(=O)=O)cc1 (stereo not drawn)
inactive: Potency [1] | Potency [2] | Potency [3] | Potency [4]

O=C(O)c1ccc(COc2ccccc2/C=C2\NC(=O)N(Cc3ccc(F)cc3)C2=O)cc1
inactive: Potency [1] | Potency [2] | Potency [3] | Potency [4]

O=C(CC1C[C@H](C(=O)N2CCCCC2)[C@@]2(CCc3ccccc3)c3[nH]c4ccccc4c3CCN2C1=O)NCCCn1ccnc1 (stereo partly drawn)
inactive: Potency [1] | Potency [2] | Potency [3] | Potency [4]

CCCCN(CCCC)C1=Nc2ccccc2N/C1=C(/C#N)C(=O)OCC
inactive: Potency [1] | Potency [2] | Potency [3] | Potency [4]

COc1cc(/C=C2\SC(=S)N(NC(=O)c3ccc(O)c(OC)c3)C2=O)ccc1O
inactive: Potency [1] | Potency [2] | Potency [3] | Potency [4]

Cc1ccc(Nc2c([N+](=O)[O-])c(=O)oc3ccccc23)cc1C
inactive: Potency [1] | Potency [2] | Potency [3] | Potency [4]

CN(CC(=O)Nc1ccccc1Cl)C(=O)c1ccc(Cl)c(S(=O)(=O)N2CCCCCC2)c1
inactive: Potency [1] | Potency [2] | Potency [3] | Potency [4]

CC(=O)C1=C(O)C2(C)c3c(O)c(C)c(O)c(C(C)=O)c3OC2CC1=O (stereo not drawn)
inactive: Potency [1] | activation [2] -4.59% [at 17.1 µM, percent relative to cAMP agonist control] | activity change, negative = inhibition [3] -6.21% [at 30.8 µM] | activation [4] -4.12% [at 30.8 µM]

COc1ccc(/C=C/C(=O)c2ccccc2)c(OC)c1
inactive: Potency [1] | activation [2] 0.603% [at 17.1 µM, percent relative to cAMP agonist control] | activity change, negative = inhibition [3] -16.1% [at 30.8 µM] | activation [4] -1.52% [at 30.8 µM]

CC1=NN(c2nc(-c3ccccc3)cs2)C(=O)C1
inactive: Potency [1] | Potency [2] | Potency [3] | Potency [4]

N#Cc1c(-c2ccc(Cl)cc2)cc(-c2cccs2)nc1SCC(=O)O
inactive: Potency [1] | Potency [2] | Potency [3] | Potency [4]

C[C@@H]1CCCCCCCCC(=O)OCCN1C(=O)OC(C)(C)C
inactive: Potency [1] | Potency [2] | Potency [3] | Potency [4]

CCCCn1c(=O)[nH]c(=O)c2c1nc(-c1ccccc1F)n2Cc1ccccc1OC
inactive: Potency [1] | Potency [2] | Potency [3] | Potency [4]

From PubChem BioAssay (NCATS)
